In PubChem BioAssay one finds z-score and composite z-score data, which are given here for eleven compounds.

The nature of test [1]: resazurin metabolic signal in HepG2 cells – cell-based, resazurin fluorescence, 24 h, PK04 Diversity Set, profiling panel (AID 1172). Note: test concentration not given here. Particulars: HepG2 viability, higher = more signal. (The colour change of resazurin is a common sign of viable cells or microbes.)
Test [2] is described as follows: budding yeast growth changes without added modifier – OD600, strain BY4716, 24 h, basal condition, primary screen (AID 1173). The settings on record: S. cerevisiae BY4716 growth, OD600, 24 h; higher = more signal, called active from +8 up or from −8 down.
Test [3] in a line: viability profiling in MM1S myeloma cells – cell-based, resazurin fluorescence, basal, 24 h, PK04 Diversity Set, profiling panel (AID 1174). Note: test concentration not given here. The settings on record: higher = more signal, called active from +8 up or from −8 down.
Test [4] has as its target Dihydroorotate dehydrogenase (quinone), mitochondrial (Plasmodium falciparum (isolate 3D7)) (UniProt Q08210). Description: inhibition of P. falciparum DHODH – biochemical, C-terminal His tag, absorbance 600 nm, primary screen (AID 1175).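 Note: recombinant parasite enzyme with a five histidine tag at its C terminus; test concentration not given here.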 The settings on record: PfDHODH enzyme, DCIP absorbance 600 nm; higher = more signal, called active from +8 up or from −8 down.
Test [5] in a line: inhibition of PAO1 biofilm formation – strain PAO1, LB-PBS medium, absorbance 600 nm, primary screen (AID 1176). Note: test concentration not given here. Particulars: P. aeruginosa PAO1 growth/biofilm, A600, 12 h; higher = more signal.
A short description of test [6]: growth modulation of vineyard yeast isolate – strain RM11-1a, OD600, basal, 24 h, primary screen (AID 1177).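 Note: cultures grown under basal conditions with no added stressor; test concentration not given here.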 The settings on record: S. cerevisiae RM11-1a growth, OD600, 24 h; higher = more signal, called active from +8 up or from −8 down.
The nature of test [7]: growth of efflux-deficient E. coli DRC39 – strain DRC39, OD650, 24 h, E. coli filamentation inducers, primary screen (AID 1178).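 Note: growth measured as culture turbidity by optical density at 650 nm; test concentration not given here.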 Particulars: E. coli DRC39 acrAB, higher = more signal, called active from +8 up or from −8 down.
A short description of test [8]: growth of efflux-deficient E. coli DRC39 – strain DRC39, OD650, 48 h, E. coli filamentation inducers, primary screen (AID 1179).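 Note: screen aims at cell division blockers that make cells filament.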 The settings on record: E. coli DRC39 delta-acrAB growth, higher = more signal, called active from +8 up or from −8 down.
Test [9] can be described thus: viability profiling in RPMI8226 myeloma cells – cell-based, resazurin fluorescence, basal, 24 h, PK04 Diversity Set, profiling panel (AID 1180).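 Note: RPMI8826 multiple myeloma cell line at 5000 cells per well; test concentration not given here.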 The settings on record: higher = more signal.
Test [10] has as its target E3 ubiquitin-protein ligase XIAP (Homo sapiens) (UniProt P98170). Description: small molecules binding XIAP protein – biophysical, small-molecule microarray, fluorescence 635 nm, primary screen (AID 1181).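 Note: score merges 667 nm emission and signal to noise over triplicate slides.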 The settings on record: higher = more signal.

SMILES strings stand for the structures. Calls of active or inactive are those of the source. Unless noted, the rule behind the calls is not given here.

Dihydroorotate dehydrogenase (quinone), mitochondrial (Plasmodium falciparum (isolate 3D7)), sequence (Q08210 whole entry, looked up): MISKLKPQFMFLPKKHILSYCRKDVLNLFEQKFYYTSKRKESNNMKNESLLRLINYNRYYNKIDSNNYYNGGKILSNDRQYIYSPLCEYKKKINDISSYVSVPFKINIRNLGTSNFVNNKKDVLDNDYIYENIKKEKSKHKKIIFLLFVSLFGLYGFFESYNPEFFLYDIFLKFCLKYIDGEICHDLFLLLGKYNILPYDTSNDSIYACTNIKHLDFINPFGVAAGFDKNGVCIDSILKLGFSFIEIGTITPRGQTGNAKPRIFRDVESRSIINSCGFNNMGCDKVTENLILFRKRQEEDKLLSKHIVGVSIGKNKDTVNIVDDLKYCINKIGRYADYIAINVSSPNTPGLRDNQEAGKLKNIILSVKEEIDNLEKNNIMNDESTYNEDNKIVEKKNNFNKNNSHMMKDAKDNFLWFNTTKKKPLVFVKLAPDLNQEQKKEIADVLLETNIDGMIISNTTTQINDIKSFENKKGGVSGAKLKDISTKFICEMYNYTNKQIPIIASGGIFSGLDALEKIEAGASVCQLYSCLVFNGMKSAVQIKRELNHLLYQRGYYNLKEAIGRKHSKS
E3 ubiquitin-protein ligase XIAP (Homo sapiens), sequence (P98170 whole entry, looked up): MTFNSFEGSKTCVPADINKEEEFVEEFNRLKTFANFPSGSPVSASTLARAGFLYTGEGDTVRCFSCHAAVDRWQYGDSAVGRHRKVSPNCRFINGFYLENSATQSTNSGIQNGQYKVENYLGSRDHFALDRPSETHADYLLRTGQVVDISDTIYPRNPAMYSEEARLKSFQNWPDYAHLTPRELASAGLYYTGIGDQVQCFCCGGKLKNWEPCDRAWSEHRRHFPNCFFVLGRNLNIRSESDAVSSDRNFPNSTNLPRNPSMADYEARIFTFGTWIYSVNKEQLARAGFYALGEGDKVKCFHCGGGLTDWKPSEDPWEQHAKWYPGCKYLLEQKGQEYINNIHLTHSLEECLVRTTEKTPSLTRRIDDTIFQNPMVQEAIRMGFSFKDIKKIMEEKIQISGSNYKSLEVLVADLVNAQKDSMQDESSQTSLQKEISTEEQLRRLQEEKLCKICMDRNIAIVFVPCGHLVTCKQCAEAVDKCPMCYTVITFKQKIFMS

Regarding `O=C1c2ccccc2[C@](Cc2ccccc2I)(C(=O)NC2CC2)[C@H](c2ccc(CO)cc2)N1Cc1ccccc1`, the z-score in [1] was 0.621; in [2], 0.401 (inactive); in [3], 0.414 (inactive); in [5], 0.14 (inactive); in test [6] it was -0.377 (inactive); in test [7] it was -0.0358 (inactive). The z-score is 0.0388 (inactive) in test [8] and 0.535 in [9]. The composite z-score in test [4] was 0.159 (inactive); in test [10], -0.0663.
Regarding `O=C1NC(=O)C2C1C=CC(C(O)C(c1ccccc1)c1ccccc1)N2Nc1ccc(Cl)cc1Cl` (stereo not given), the z-score in test [1] is -2.23; in test [2] it was -2.63 (inactive); in test [3], -1.05 (inactive); in [5] it was 0.599 (inactive); in [6], 1.17 (inactive); in [7] it was -0.659 (inactive). Besides, the figures for the z-score in test [8] and in test [9] were -0.712 (inactive) and -1.62, respectively. The composite z-score in [4] is 0.125 (inactive); in test [10] it was 0.236.
For `Cc1ccc(S[C@]2(C(=O)NCCN3CCOCC3)CC(=O)N(Cc3ccccc3)[C@@H]2c2ccc(CO)cc2I)cc1`, the z-score in test [1] is -0.396; in test [2], -3.23 (inactive); in test [3], -2.91 (inactive); in test [5] it was 0.422 (inactive); in [6], -1.71 (inactive); in [7], 0.359 (inactive). The z-score in test [8] was -0.46 (inactive); in [9], -2.02. Moreover, the composite z-score in test [4] is -4.58 (inactive); in [10], -0.152.
As to `COCCOC(=O)N1C(=O)[C@@]2(c3cc(C#CC4=CCCCC4)ccc31)[C@H](C(N)=O)[C@H]1C(=O)O[C@H](c3ccccc3)[C@H](c3ccccc3)N1[C@@H]2c1ccc(OCCO)cc1`, the z-score is -0.746 in test [1]; 1.04 (inactive) in test [2]; -1.95 (inactive) in test [3]; 1.67 (inactive) in test [5]; 2.53 (inactive) in test [6]; 0.0123 (inactive) in [7]. For the same compound, the z-score was 0.505 (inactive) in [8] and -3.18 in test [9]. For the same compound, the composite z-score is 0.948 (inactive) in [4] and -0.102 in test [10].
Take `COc1ccc([Si](C)(C)[C@H]2[C@H](CCn3cc([C@H](O)c4ccccc4)nn3)O[C@@]3(C(=O)N(Cc4cccc(N5CCOC5=O)c4)c4ccccc43)[C@@H]2C)cc1`: the z-score is -0.332 in test [1]; 0.548 (inactive) in test [2]; -1.59 (inactive) in [3]; 1.43 (inactive) in [5]; 1.18 (inactive) in test [6]; 0.196 (inactive) in [7]. Moreover, the z-score in test [8] is 0.0133 (inactive); in test [9], -0.754. Moreover, the results for the composite z-score in [4] and in test [10] were -0.351 (inactive) and -0.117, respectively.
With `COC(=O)c1c(CC[C@@H](CO)NC(=O)N[C@H](Cn2cc(Cc3ccccc3)nn2)C(C)C)oc(C(C)=O)c1C(=O)OC`, the z-score was -0.61 in test [1]; -1.64 (inactive) in test [2]; -0.0537 (inactive) in test [3]; 0.656 (inactive) in [5]; -0.705 (inactive) in [6]; 1.58 (inactive) in [7]. Also, the results for the z-score in test [8] and in test [9] were 0.582 (inactive) and -0.193, respectively. The composite z-score in test [4] was -3.09 (inactive); in test [10], -0.121.
Turning to `COc1ccc(C(=O)Nc2ccc(CN3C(=O)[C@@]4(O[C@@H](CCO)[C@H]([Si](C)(C)c5ccc(OC)cc5)[C@H]4C)c4ccccc43)cc2)cc1`, the z-score is -4.21 in test [1]; -3.8 (inactive) in [2]; -9.13 (active) in test [3]; 2.25 (inactive) in [5]; 3.08 (inactive) in test [6]; 1.53 (inactive) in test [7]. Besides, the figures for the z-score in test [8] and in test [9] were -0.0036 (inactive) and -5.97, respectively. Also, the composite z-score in test [4] is -0.851 (inactive); in test [10] it was -0.172.
For `N#Cc1ccc(NN2C(C(O)c3c(F)cccc3Cl)C=CC3C(=O)N(c4ccccc4)C(=O)C32)cc1` (stereo not given), the z-score in [1] is -1.31; in [2] it was 0.566 (inactive); in test [3] it was -0.392 (inactive); in test [5], 1.01 (inactive); in [6] it was -0.0762 (inactive); in test [7], -0.731 (inactive). The z-score in test [8] is -0.445 (inactive); in [9], -0.739. The composite z-score is 1.67 (inactive) in test [4] and 0.585 in test [10].
For the compound `CC(C)[C@@H](CO)NC(=O)[C@H]1[C@@H](c2ccccc2)N(c2ccccc2)O[C@@H]1C`, the z-score in [1] is 0.872; in [2], -2.53 (inactive); in test [3] it was 0.751 (inactive); in test [5] it was 0.0573 (inactive); in [6] it was 1.2 (inactive); in test [7], -0.323 (inactive). Also, the z-score in [8] is 0.506 (inactive); in test [9], 0.566. The figures for the composite z-score in [4] and in test [10] were -0.857 (inactive) and -0.0999, respectively.
Turning to `COC(=O)c1c(CC[C@@H](CO)NC(=O)N[C@@H](C)Cn2cc(C3(O)CCCCC3)nn2)oc(C(C)=O)c1C(=O)OC`, the z-score is -1.26 in test [1]; -2.52 (inactive) in [2]; -0.131 (inactive) in test [3]; 0.0793 (inactive) in test [5]; -0.314 (inactive) in test [6]; 0.104 (inactive) in test [7]. For the same compound, the z-score in test [8] was -0.305 (inactive); in test [9], -0.8. Further, the composite z-score in [4] is -2.71 (inactive); in test [10] it was -0.039.
Take `C=CCOC(=O)[C@@H]1[C@H]2C(=O)O[C@H](c3ccccc3)[C@H](c3ccccc3)N2[C@H](c2ccc(OCCOC(=O)[C@@H]3C[C@@H]4C(=O)N[C@@H](Cc5ccccc5)C(=O)N4[C@@H]3c3ccc(O)cc3)cc2)[C@@]12C(=O)Nc1ccc(I)cc12`: the z-score was -0.437 in [1]; 0.963 (inactive) in [2]; 0.372 (inactive) in test [3]; 2.1 (inactive) in test [5]; 1.91 (inactive) in [6]; -0.0033 (inactive) in [7]. Besides, the figures for the z-score in test [8] and in test [9] were -1.53 (inactive) and 0.411, respectively. In addition, the composite z-score in test [4] was -0.0246 (inactive); in [10], 0.104.
